# Test results: PubChem BioAssay AID1117361 (Southern Research Institute, 2015)
# The campaign covered roughly 3,600 compounds. About 900 (25%) were called active. The list is a sample of the results. Potency and affinity values are given separately. Unmarked numbers belong to inactive results. The rule behind the calls is not given here.
# Target: Protein Tat (Human immunodeficiency virus type 1 group M subtype B (isolate HXB2)) (UniProt P04608)
# Experiment: inhibitors of Tat binding to TAR RNA, dose response, counter-screen for Vif-APOBEC3G degradation inhibitor project, biochemical, fluorescence polarization, FAM-labeled TAR RNA (AID 1117361)
# Conditions: outcome: dose series up to 100 µM unless noted; series mostly up to 100 µM; inhibition: at the top concentration
Compound,outcome,inhibition [%]
CCCNC(=O)c1ccc2c(c1)C1C3CCC(C3)C1C(c1ccccc1)N2 (stereo not given),inactive,–
Cc1ccc(S(=O)(=O)NC(CC(C)C)C(=O)N2CCN(C/C=C/c3ccccc3)CC2)cc1 (stereo not given),inactive,–
O=C(CNC(=O)c1cccs1)OCC(=O)c1ccc2ccccc2c1,–,4.05
c1ccc(-c2nnc(-c3ccncc3)o2)cc1,–,0.68
O=C(COC(=O)COc1ccc(Cl)cc1Cl)NC1CCCCCC1,–,2.47
O=C(CC1NC(=O)NC1=O)Nc1cccc2ccccc12 (stereo not given),–,2.7
CC(NC(=O)CC1Nc2ccccc2NC1=O)c1ccccc1 (stereo not given),–,17.6
COc1ccc(OC)c(C2NC(=O)NC(C)=C2C(=O)Nc2ccc(C)cc2)c1 (stereo not given),–,0.68
COc1ccc(NC(=O)c2cc3ccccn3n2)cc1,–,13.5
Cc1cccc(C)c1OCCOCCN1CCN(C)CC1,inactive,–
CCN(CC)c1ccc(C(=C2C=CC(=[N+](CC)CC)C=C2)c2ccccc2)cc1,inactive,–
O=C(Nc1nccs1)C1CCCN(S(=O)(=O)c2cccc3cccnc23)C1 (stereo not given),inactive,–
Cn1c(C(=O)N[C@@H](C(=O)O)c2ccccc2)cc2cc(Cl)ccc21,–,29.1
COc1ccc2nc(SCC(=O)NN)cc(C)c2c1,–,4.05
Cc1ccc(SCCC(=O)NCc2ccco2)cc1,inactive,–
CC(C)(C)c1nnc(NC(=O)c2ccc(Cl)nc2)s1,inactive,–
N#Cc1ccccc1CN1C(=O)S/C(=C/c2cccn2-c2ccc(C(=O)O)cc2)C1=O,–,22.4
Cc1ccc(C(=O)O)cc1-c1ccc(/C=C2/NC(=O)N(c3ccccc3)C2=O)o1,–,10.3
CCNc1nc(OCCNS(=O)(=O)c2cc(C)ccc2C)nc(N(C)C)n1,–,2.03
COc1ccccc1NC(=O)C(C)NS(=O)(=O)c1ccc(F)cc1 (stereo not given),–,7.5
CCc1ccc(OCCNC(=O)c2cccs2)cc1,–,1.35
COc1ccccc1NC(=O)CN(c1ccccc1OC)S(=O)(=O)c1ccccc1,–,3.3
Cc1c(C(=O)NCc2cccnc2)oc2ccccc12,–,1.35
CCc1cccc(NC(=O)CCCCCC2NC(=O)NC2C)c1 (stereo not given),inactive,–

Compound,outcome,inhibition [%]
COC(=O)C1=C(C)NC(=O)C1(NS(=O)(=O)c1ccc(C)cc1)C(F)(F)F (stereo not given),–,2.05
Cc1ccc(C)c(NC(=S)NCc2ccccc2)c1,–,9.07
O=C(O)C1=C(C(=O)Nc2ccc(F)c(Cl)c2)CCCC1,–,10.1
CN1c2ccsc2/C(=N/NC(=O)c2c(F)cccc2F)CS1(=O)=O,–,10.2
COC(=O)CSc1nnc(CNC(=O)c2cccs2)n1-c1cc(OC)ccc1OC,inactive,–
Cc1ccc(NC(=O)CSc2nnc(C3CCCCC3)n2N)cc1F,–,0.68
CCOC(=O)C1CCCN(c2ncnc3c2cnn3-c2ccc(Cl)cc2)C1 (stereo not given),–,29.7
COc1cccc(NC(=O)C2CCCN2C(=O)OCc2ccccc2)c1 (stereo not given),–,4.05
O=C(O)c1cccc(S(=O)(=O)Nc2ccccc2Cl)c1,inactive,–
CCOc1cccc(NC(=O)C2CCCN(S(=O)(=O)c3ccc(OC)cc3)C2)c1 (stereo not given),inactive,–
O=c1nc(N2CCOCC2)nc2n1CCO2,–,0.68
Cc1cc(=O)n2nc(N3CCCC(C(=O)NC4CCC(C)CC4)C3)sc2n1 (stereo not given),inactive,–
CN(C)c1nc(OCCNC(=O)COc2ccc(Cl)cc2Cl)nc(N2CCOCC2)n1,inactive,–
CCCCC(=O)Nc1ccc(C(=O)NN2C(=O)c3ccccc3C2=O)cc1,–,2.73
Cc1ccc(NC(=O)CSc2nc(CSc3ccc(C)cc3)cc(=O)[nH]2)cc1,inactive,–
O=C1c2cnc3nc(SCc4ccccc4)nn3c2CC2c3ccccc3CCN12 (stereo not given),–,1.36
COc1ccc(S(=O)(=O)NCCSCc2ccco2)cc1Cl,–,23.9
CC(=O)Nc1ccc(S(=O)(=O)Nc2ccc(NC(=O)c3ccco3)cc2)cc1,inactive,–
FC(F)(F)c1cccc(Oc2ccc3c(C(F)(F)F)cc(C(F)(F)F)nc3n2)c1,inactive,–
O=C(Cc1c(F)cccc1Cl)NNC(=O)c1ccccc1Cl,inactive,–
CCc1ccccc1NC(=O)CC(O)(C(=O)OC)C(F)(F)F (stereo not given),–,2.05
O=C(CN1C(=O)NC2(CCCCC2)C1=O)NCCC1=CCCCC1,–,6.76
O=C(CN1C(=O)NC2(CCCCCCC2)C1=O)NCc1ccc2c(c1)OCO2,–,2.03
Cc1ccc(C(=O)COC(=O)CNC(=O)Cc2ccccc2)cc1[N+](=O)[O-],inactive,–

Compound,outcome,inhibition [%]
O=C(CN1C(=O)NC(c2ccc(F)cc2)C1=O)Nc1ccc2c(c1)OCCO2 (stereo not given),–,1.65
O=C(CSc1nnc(-c2cccs2)o1)OC1CCCCC1,inactive,–
CC1=C(C(=O)NCc2ccco2)C2(CCC(C)CC2)OC1=O (stereo not given),–,15
O=C1COc2ccc(C(=O)NCc3ccco3)cc2N1,–,6.76
Fc1ccc2[nH]c3c(N4CCc5ccccc5C4)ncnc3c2c1,inactive,–
CC1CCN(C(=O)C2c3ccccc3C(=O)N3CCc4ccccc4C23)CC1 (stereo not given),inactive,–
COc1ccc(-n2c(=O)[nH]cc(C(=O)N3CCc4ccccc43)c2=O)cc1,inactive,–
CCOc1ccc(C(=O)NC2CCN(S(=O)(=O)CC)CC2)cc1,–,5.41
CNS(=O)(=O)c1cccc(C(=O)OCc2cc(Cl)cc3c2OCOC3)c1,–,4.09
COCCn1c(SCC(=O)Nc2cc(C)on2)nc2cc(Cl)ccc2c1=O,–,7.42
CCN(CC)CCN=CC1=C(O)CNC1=O,–,19.6
CCOc1ccccc1N1C(=O)c2ccc(C(=O)Nc3cccnc3)cc2C1=O,inactive,–
C[C@H](NC(=O)NCc1cccs1)C(=O)O,–,14.4
CCOC(=O)c1c(C)[nH]c(C)c1C(=O)COC(=O)c1cccc(S(=O)(=O)NC)c1,–,2.05
COc1ccc(NC(=O)/C(C#N)=C/c2ccc(Sc3nncn3C)c([N+](=O)[O-])c2)cc1,inactive,–
CCN(c1ccc(NC(=O)COC(=O)c2ccc([N+](=O)[O-])o2)cc1)C(C)C,inactive,–
COc1ccc(NC(=O)/C(C#N)=C/c2ccc(Br)o2)cc1,inactive,–
CCOC(CCNC(=O)c1cn(C)c(=O)c2c1c1ccccc1n2C)OCC,–,9.02
COc1ccccc1-n1c(SCC(=O)NCc2ccc3c(c2)OCO3)nc2cc([N+](=O)[O-])ccc21,inactive,–
Nc1cc(N)nc(SCc2cc([N+](=O)[O-])cc3c2OCOC3)n1,–,12.4
COCCn1c(N)c(N(Cc2ccccc2)C(=O)C2CCCCC2)c(=O)[nH]c1=O,inactive,–
Cc1ccc(S(=O)(=O)N2CCN(Cc3nc4sc(C)c(C)c4c(=O)[nH]3)CC2)cc1,–,9.46
